Laboratory results as given in PubChem BioAssay (Tox21).
Values without a mark were called inactive. Records with an inconclusive call do not appear. A call without a number means that no potency is given here. Activity calls are given as the source filed them. Calls come from the whole dose curve.

Columns and labels:
[1] = biological target: Acetylcholinesterase (Homo sapiens) (UniProt P22303); experiment: Acetylcholinesterase (AChE) small molecule antagonists: colormetric cell-based qHTS assay (AID 1347395); note: nearly all actives have a fitted effect of over 30% in size; note: potency is the fitted concentration of half-maximal effect
Sequence of Acetylcholinesterase (Homo sapiens) (P22303 whole entry, looked up): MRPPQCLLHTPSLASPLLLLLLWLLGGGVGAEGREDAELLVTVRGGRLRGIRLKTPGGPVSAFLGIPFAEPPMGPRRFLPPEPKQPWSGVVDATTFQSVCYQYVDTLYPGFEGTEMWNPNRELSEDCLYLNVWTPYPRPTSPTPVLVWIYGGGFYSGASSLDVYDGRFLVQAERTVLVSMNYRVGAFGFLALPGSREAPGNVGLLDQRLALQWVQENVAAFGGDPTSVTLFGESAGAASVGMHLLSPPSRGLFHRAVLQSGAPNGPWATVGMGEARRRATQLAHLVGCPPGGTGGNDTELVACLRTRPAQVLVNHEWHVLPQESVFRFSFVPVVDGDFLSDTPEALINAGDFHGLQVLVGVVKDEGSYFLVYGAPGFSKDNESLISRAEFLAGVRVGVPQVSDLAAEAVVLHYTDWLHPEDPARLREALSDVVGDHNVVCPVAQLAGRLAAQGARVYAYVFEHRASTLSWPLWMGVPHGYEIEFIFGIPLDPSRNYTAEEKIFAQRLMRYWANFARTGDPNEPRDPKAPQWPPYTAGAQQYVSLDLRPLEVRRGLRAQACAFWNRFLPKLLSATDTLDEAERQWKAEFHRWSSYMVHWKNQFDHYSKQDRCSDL
Procedure, shortened: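 Endogenous AChE of human neuroblastoma SH-SY5Y cells was measured with an Ellman-type DTNB/acetylthiocholine mix. Compound pretreatment lasted 30 min at 37 C; substrate reaction ran 90 min at 37 C.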

[2] = biological target: Acetylcholinesterase (Homo sapiens) (UniProt P22303); experiment: Acetylcholinesterase (AChE) small molecule antagonists: enzyme-based qHTS assay (AID 1347397); conditions: Potency: AChE enzyme activity inhibition; outcome: AChE enzyme activity inhibition; note: nearly all actives have a fitted effect of over 55% in size; note: potency is the fitted concentration of half-maximal effect
Procedure, shortened: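 Tox21 library chemicals are tested in qHTS format against recombinant human AChE. The enzyme, dispensed at 50 mU/mL, sits with compound for 30 min at room temperature. A DTNB–acetylthiocholine cocktail follows, and colour is read after 10 min.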

[3] = biological target: Acetylcholinesterase (Homo sapiens) (UniProt P22303); experiment: Acetylcholinesterase (AChE) small molecule antagonists: enzyme-based qHTS assay with human liver microsomes (AID 1347399); conditions: Potency: qHTS inhibition; outcome: qHTS inhibition; note: nearly all actives have a fitted effect of over 60% in size
Procedure, shortened: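 Recombinant human AChE (50 mU/mL in the enzyme mix) and human liver microsomes (0.25 mg/mL final) were preincubated with compound and NADPH (0.25 mg/mL final) for 30 min at 37 C. Acetylthiocholine/DTNB was then added; thiocholine was read colorimetrically after 10 min at room temperature.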

Compound	Potency [1]	Potency [2]	Potency [3]	activity, negative = inhibition [1]	activity change, negative = inhibition [2]	activity change, negative = inhibition [3]
CC(C)(C)C(=O)Oc1ccc(S(=O)(=O)Nc2ccccc2C(=O)NCC(=O)O)cc1	inactive	inactive	inactive	–	–	–
CC(C)C1OCCN1CCOC(=O)NCCCCCCNC(=O)OCCN1CCOC1C(C)C (stereo not drawn)	inactive	inactive	inactive	–	–	–
Cc1c(I)c(=O)n(-c2ccccc2)n1C	inactive	inactive	inactive	–	–	–
OCc1cc(C(O)CNCCCCCCOCCCCc2ccccc2)ccc1O (stereo not drawn)	inactive	inactive	inactive	–	–	–
CN(C)CC[C@@H](c1ccc(Br)cc1)c1ccccn1	inactive	inactive	inactive	–	–	–
C=COCCOCCOCCOC=C	inactive	inactive	inactive	–	–	–
O=C(CCBr)N1CCN(C(=O)CCBr)CC1	inactive	inactive	inactive	–	–	–
CC(C)OC(=O)c1cc2c(OCC(O)CNC(C)(C)C)cccc2[nH]1 (stereo not drawn)	inactive	inactive	inactive	–	–	–
CCN(CC)CCOCCOC(=O)C1(c2ccccc2)CCCC1	inactive	inactive	inactive	–	–	–
CCCOC(C(=O)OC1CCN(C)CC1)(c1ccccc1)c1ccccc1	inactive	inactive	inactive	–	–	–
NC(=O)NC1N=C([O][Al])NC1=O (stereo not drawn)	inactive	inactive	inactive	–	–	–
CCCCCCCCCCCCCCCCCC[N+](C)(C)C	inactive	63.5 µM (active)	inactive	–	–	–
CC(C)C[P+](C)(CC(C)C)CC(C)C	40.2 µM (active)	inactive	inactive	–	–	–
CCN(CC)CCNc1ccc(CO)c2sc3ccccc3c(=O)c12	inactive	inactive	inactive	–	–	–
COc1c(C)c2c(c(O)c1C/C=C(\C)CCC(=O)O)C(=O)OC2	inactive	inactive	inactive	–	–	–
Cc1ccc([N+](=O)[O-])cc1Cl	inactive	inactive	inactive	–	–	–
CCC(Cc1ccccc1)(C(=O)c1ccc(N2CCOCC2)cc1)N(C)C (stereo not drawn)	inactive	inactive	inactive	–	–	–
CCCCCCCC/C=C/CCCCCCCC1=NCCN1CCO	inactive	inactive	inactive	–	–	–
c1ccc(C(O[C@@H]2CCCN(CCc3ccc4c(c3)OCO4)C2)c2ccccc2)cc1	inactive	inactive	inactive	–	–	–
N=C(N)N1CCc2ccccc2C1	–	–	–	3.08% [at 10.5 µM]	0.139% [at 10.5 µM]	2.85% [at 10.5 µM]
CCc1nn(CCCN2CCN(c3cccc(Cl)c3)CC2)c(=O)n1CCOc1ccccc1	inactive	inactive	inactive	–	–	–
